Hits are enriched below; roughly 4.9% of the tested compounds scored in any of these assays.
SKKanGAS inh: inhibitors of SKKanGAS S. pyogenes growth in kanamycin (SK-promoter or general growth effect) | BacTiter-Glo, 6 h | inhibition, % at 7.5 µM | 300,000 tested, 1.3% active | AID 1662;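 active = mean replicate score, as percent of positive control median, at least 50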;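 also: strain carries kanamycin resistance gene driven by streptokinase promoter and grows in 40 µg/ml kanamycin; loss of luminescence reflects streptokinase promoter inhibition or plain growth inhibition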
NALP3 yeast inh: blocks the NALP3 inflammasome reconstituted in yeast; Yeast reconstituted NLRP3/ASC/caspase-1, beta-gal luminescence, 24 h; inhibition, % at 10 µM; 330,000 tested, 0.39% active;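 active = inhibition of 50% or more; inactive = inhibition below 50%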
TIM10 inh: inhibits growth of TIM10 yeast strain | S. cerevisiae TIM10 strain growth, BacTiter-Glo luminescence, 24 h | inhibition, % at 10 µM | 330,000 tested, 1.4% active | AID 463195;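 active = inhibition of 40% or more at the single tested concentration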;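 also: wild-type TIM10 isogenic control strain grown at permissive 25 °C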
tim23-1 inh: tim23-1 yeast growth inhibition. S. cerevisiae tim23-1 growth, BacTiter-Glo luminescence, 24 h. inhibition, % at 20 µM. 330,000 tested, 1.3% active;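 active = growth inhibition of the mutant yeast at or above 50%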;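 also: temperature-sensitive mutant grown at 25 °C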
tim10-1 inh: inhibits growth of tim10-1 mutant yeast | S. cerevisiae tim10-1 ts strain growth, BacTiter-Glo, 24 h | inhibition, % at 20 µM | 330,000 tested, 2.2% active | AID 463190;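 active = inhibition of at least 40%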;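 also: mutant grown at 25 °C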
NALP1 yeast inh: NALP1 inhibition. 280,000 tested, 0.61% active. AID 2071. S. cerevisiae NALP1/ASC/caspase-1 growth, X-gal OD620, 72 h. inhibition, % at 10 µM; in the data active = inhibition mostly above about 24%, no sharp cut-off; inactive = mostly below about 32%
NALP3 yeast conf: NALP3 inhibition confirmation in yeast | shares compounds with NALP3 yeast inh | yeast expressing human NALP3, luminescence | inhibition, % at 10 µM | 1,300 tested, 81% active | AID 435006; in the data active = inhibition above about 48%
Casp1 ASC ctr: caspase-1-ASC yeast counter-screen hit | shares compounds with NALP3 yeast inh | yeast expressing Caspase-1-ASC, luminescence counter screen | inhibition, % at 10 µM | 1,000 tested, 66% active | AID 488784
NALP3 retest: retest-confirmed inhibitor of NALP3 in yeast; AID 488794; 1,000 tested, 53% active; shares compounds with NALP3 yeast inh; yeast expressing human NALP3, luminescence read-out; inhibition, % at 10 µM
tim10-1 conf: tim10-1 yeast growth inhibition, confirmed. inhibition, % at 20 µM. 7,400 tested, 56% active. AID 463213. S. cerevisiae tim10-1 ts strain growth, BacTiter-Glo, 24 h. shares compounds with tim10-1 inh;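 active = inhibition of yeast growth at or above a set limit in either of two repeat tests at 20 µM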;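 also: tim10-1 mutant grown at permissive 25 °C to find synthetic lethal compounds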
TIM10 conf: TIM10 yeast growth inhibition, confirmed | shares compounds with TIM10 inh | S. cerevisiae tim10 strain growth, BacTiter-Glo luminescence, 24 h | inhibition, % at 10 µM | 4,600 tested, 63% active | AID 463215;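 active = inhibition of yeast growth at or above a set limit in either of two replicates at 10 µM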; also: this counterscreen used the strain with wild-type TIM10
tim23-1 confirm: tim23-1 yeast growth inhibition, confirmed; S. cerevisiae tim23-1 growth, BacTiter-Glo luminescence, 24 h; inhibition, % at 20 µM; 4,400 tested, 83% active; shares compounds with tim23-1 inh;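 active = inhibition above about 39% in either of two replicate wells at 20 µM, limit read from the data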;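 also: temperature-sensitive tim23-1 mutant grown at 25 °C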
Large screens that a line does not name were inactive (follow-up assays come after a bar, where shown). Rule as the data show it, unless noted: active = inhibition above about 50%; inactive = the rest.

COc1cc(C)ccc1OCc1cc(C(=O)N2CCCCCCC2)no1	none
CCCCOc1cccc(/C=C(\C#N)C(=O)NC2CC2)c1	NALP3 yeast inh 51, tim23-1 inh 89, tim10-1 inh 88 | NALP3 yeast conf 54 | Casp1 ASC ctr inactive | NALP3 retest inactive | tim10-1 conf 83 | tim23-1 confirm 85
Cn1c(=O)c(C(=O)NNC(=O)c2ccccc2Br)c(O)c2ccccc21	SKKanGAS inh 75, NALP3 yeast inh 59, tim23-1 inh 51 | NALP3 yeast conf 84 | Casp1 ASC ctr 53 | NALP3 retest 65 | tim23-1 confirm inactive
CCN1/C(=C/C=C/c2oc3ccc4ccccc4c3[n+]2CC)Oc2ccc3ccccc3c21	NALP3 yeast inh 59, TIM10 inh 62, tim23-1 inh 69, tim10-1 inh 54 (no result: SKKanGAS inh) | NALP3 yeast conf 61 | tim10-1 conf 56 | TIM10 conf 68 | tim23-1 confirm 64
CCCCOc1ccc(C2=CSC3=NCCN23)cc1[N+](=O)[O-]	none
Cc1ccc(C)c(Sc2ccc(NC(=O)CCl)cc2)c1	NALP3 yeast inh 81, TIM10 inh 51, tim23-1 inh 74, tim10-1 inh 57 (no result: NALP1 yeast inh) | NALP3 yeast conf 81 | Casp1 ASC ctr 88 | NALP3 retest 74 | tim10-1 conf 55 | TIM10 conf 36 | tim23-1 confirm 49
O=C(Oc1cc(=O)oc2c1c(=O)n1c3c(cccc23)CC1)c1ccccc1	NALP3 yeast inh 64, TIM10 inh 41, tim23-1 inh 58 | NALP3 yeast conf 76 | Casp1 ASC ctr 56 | NALP3 retest 63 | TIM10 conf inactive | tim23-1 confirm 66
O=c1c2ccccc2nc2c3ccccc3cnn12	NALP3 yeast inh 56, tim23-1 inh 55 | NALP3 yeast conf 63 | Casp1 ASC ctr 55 | NALP3 retest 66 | tim23-1 confirm 64
Cc1cc(NS(=O)(=O)c2ccc(NC(=O)c3ccccc3C)cc2)no1	none
O=C(NCCCN1CCCC1=O)c1ccc(NS(=O)(=O)c2ccc(F)cc2)cc1	none (no result: SKKanGAS inh, NALP1 yeast inh)
CCN(CC)CCOC(=O)c1ccc(NC(=O)CCCN2C(=O)/C(=C/c3cccs3)SC2=S)cc1	none
O=C(N/N=C/c1c(O)ccc2ccccc12)c1ccc[n+](CCO)c1	none
Cn1nc(-c2ccc(Cl)cc2)nc2c(=O)n(C)c(=O)nc1-2	SKKanGAS inh 84, NALP3 yeast inh 96, TIM10 inh 95, tim23-1 inh 77, tim10-1 inh 93, NALP1 yeast inh 48 | NALP3 yeast conf 99 | Casp1 ASC ctr 99 | NALP3 retest 99 | tim10-1 conf 92 | TIM10 conf 99 | tim23-1 confirm 80
CC1(C)CC(=O)C(=Cc2cn(-c3ccccc3)nc2-c2ccccc2)C(=O)C1	NALP3 yeast inh 54, TIM10 inh 64, tim23-1 inh 64 (no result: NALP1 yeast inh) | NALP3 yeast conf 83 | Casp1 ASC ctr inactive | NALP3 retest inactive | TIM10 conf inactive | tim23-1 confirm inactive
O=C1CSC(=S)N1/N=C/c1cc(Br)c(O)c(Br)c1	none (no result: NALP3 yeast inh, TIM10 inh, tim23-1 inh, tim10-1 inh)
Cc1ccc(Sc2ccc(NC(=O)CCl)cc2)cc1C	NALP3 yeast inh 66, TIM10 inh 40, tim23-1 inh 66, tim10-1 inh 50, NALP1 yeast inh 57 | NALP3 yeast conf 76 | Casp1 ASC ctr 62 | NALP3 retest 66 | tim10-1 conf 52 | TIM10 conf 39 | tim23-1 confirm 76
O=C(Oc1cc(=O)oc2c1c(=O)n1c3c(cccc23)CC1)c1ccc(F)cc1	NALP3 yeast inh 58, TIM10 inh 47, tim23-1 inh 71, tim10-1 inh 46 | NALP3 yeast conf 74 | tim10-1 conf inactive | TIM10 conf inactive | tim23-1 confirm 53
CCCCOc1ccc(-c2csc(N)n2)cc1[N+](=O)[O-]	NALP3 yeast inh 57, TIM10 inh 43, tim23-1 inh 53 | NALP3 yeast conf inactive | TIM10 conf inactive | tim23-1 confirm 63
c1ccc(CSc2nnc(-c3cccs3)n2Cc2ccco2)cc1	none | NALP3 yeast conf inactive
Cn1c(=O)c(C(=O)Nc2ccccn2)c(O)c2ccccc21	NALP3 yeast inh 51, tim23-1 inh 57 | NALP3 yeast conf 63 | Casp1 ASC ctr inactive | NALP3 retest inactive | tim23-1 confirm 58
C/C(CC(C)(C)C1CCCCC1)=N\NC(N)=S	NALP3 yeast inh 54, TIM10 inh 55, tim23-1 inh 78, tim10-1 inh 69 | NALP3 yeast conf inactive | tim10-1 conf 70 | TIM10 conf 73 | tim23-1 confirm 64
O=C(Nc1ccc2oc(-c3ccccc3F)nc2c1)c1ncn[nH]1	none
O=C(Nc1ccc(Nc2ccccc2)cc1)c1ccccc1F	NALP3 yeast inh 52, tim23-1 inh 64 | NALP3 yeast conf 68 | Casp1 ASC ctr 58 | NALP3 retest 64 | tim23-1 confirm 61
CC(Oc1ccc(Br)cc1)C(=O)Nc1nc(-c2ccccn2)cs1 (stereo unspecified)	SKKanGAS inh 87, NALP3 yeast inh 51, tim23-1 inh 70, tim10-1 inh 45 | NALP3 yeast conf 77 | Casp1 ASC ctr 89 | NALP3 retest 81 | tim10-1 conf inactive | tim23-1 confirm 50
O=C(NCCc1ccccc1)C1=CCN(S(=O)(=O)c2ccccc2)CC1	none
COc1ccc(CNC(=O)C[C@H]2C[C@H](C(=O)N3CCCCC3)[C@@]3(C)c4[nH]c5ccc(Cl)cc5c4CCN3C2=O)cc1OC	none (no result: SKKanGAS inh, NALP3 yeast inh, NALP1 yeast inh)
COc1c(O)c(=O)n2c3ccccc3c3ccnc1c32	NALP3 yeast inh 77, tim23-1 inh 62 (no result: NALP1 yeast inh) | NALP3 yeast conf 85 | Casp1 ASC ctr 80 | NALP3 retest 82 | tim23-1 confirm 78
NNC(=O)c1c(O)c2cccc3c2n(c1=O)CCC3	NALP3 yeast inh 62, tim23-1 inh 53 | NALP3 yeast conf 76 | Casp1 ASC ctr 52 | NALP3 retest 52 | tim23-1 confirm inactive
Cc1cc2c(c(SCC#N)n1)C(=O)OC2	none
O=C(Nc1ccc(Nc2ccccc2)cc1)c1ccc(Br)o1	NALP3 yeast inh 66, tim23-1 inh 52, tim10-1 inh 41 | NALP3 yeast conf 76 | Casp1 ASC ctr 76 | NALP3 retest 74 | tim10-1 conf 33 | tim23-1 confirm 80
COCCn1c(SCc2ccc(C)cc2)nc2c1c(=O)[nH]c(=O)n2C	none (no result: NALP1 yeast inh)
